Test results: PubChem BioAssay AID1259240 (Keith Lab, Institute of Cancer Science, University of …, 2017)
A number with no mark means an inactive call. Activity calls are given as the source filed them. Rule as the data show it: active = fold change mostly below about -2 (no sharp cut-off); inactive = mostly above about -1.8.

Assay: modulation of TERT promoter-driven luciferase – cell-based, luciferase reporter, human, primary screen (AID 1259240)
Conditions: A2780 TERT promoter luciferase reporter, 16 h; at 20 µM, fold versus average of vehicle-only wells

Row | Structure (SMILES) | fold change | outcome
1 | CCCN1CN=C(Nc2nc(C)c3ccc(C)cc3n2)NC1 | -2.8 (active) | –
2 | CC(=O)NCCNC(=O)c1cccn2c(=O)c3c4c(sc3nc12)CCCC4 | -1.41 | –
3 | Fc1ccc(Nc2nnc(Cc3ccncc3)c3ccccc23)cc1 | -1.37 | –
4 | CC1(C)CC(=O)c2sc(NC(=O)Cc3ccc(Br)cc3)nc2C1 | -3.4 (active) | –
5 | c1ccc2c(c1)nc(N1CCN(C3CCCCC3)CC1)c1nncn12 | 1.24 | –
6 | CN1CCN(CCCNC(=O)Cn2ncc3c4ccccc4n(C)c3c2=O)CC1 | -1.07 | –
7 | Cc1ccc(-c2cc(C(F)F)n3ncc(C(=O)Nc4cccnc4Cl)c3n2)cc1 | -1.66 | –
8 | CC(CC(=O)Nc1nccs1)CC1=NS(=O)(=O)c2ccccc2N1 (centres undefined) | -1.22 | –
9 | O=C(O)CN1C(=O)/C(=C\c2cn(Cc3ccc(F)cc3)c3ccccc23)SC1=S | -1.28 | –
10 | Clc1ccc2c(c1)C1CC(c3ccccc3)=NN1C(c1ccncc1)O2 (centres undefined) | -1.13 | –
11 | O=c1/c(=C/c2ccc(F)cc2)sc2nc(-c3ccco3)nn12 | -1.22 | –
12 | CCOC(=O)N1CCC(Nc2c(NC3CCC(C)CC3)c(=O)c2=O)CC1 (centres undefined) | 1.1 | –
13 | Cn1c(=O)c2cc(S(=O)(=O)NCCC(=O)NC3CCCCCC3)ccc2n(C)c1=O | 1.3 | –
14 | COc1ccc(-n2c(C)c(C(C)=O)c3cc(OCC(N)=O)ccc32)cc1 | -1.38 | –
15 | Cc1cc(C)cc(NC(=O)CC(C)CC2=NS(=O)(=O)c3ccccc3N2)c1 (centres undefined) | -1.03 | –
16 | O=C(CCSCCc1ccccn1)Nc1nccs1 | 1.07 | –
17 | Cc1ccn(CN2CCN(Cn3ccc(C)n3)C2=S)n1 | 1.29 | –
18 | CC1=CC(=O)OC1Cc1ccc2ccccc2n1 (centres undefined) | -1.06 | –
19 | O=C(Nc1cnn(Cc2ccc(F)cc2)c1)c1cc(C2CC2)on1 | -1.17 | –
20 | Cc1cc2c(c(=O)[nH]1)C(=O)O/C2=C\c1cc([N+](=O)[O-])ccc1O | -1.57 | –

Row | Structure (SMILES) | fold change | outcome
21 | Cc1cc(C)cc(N(CC(=O)O)S(=O)(=O)c2ccc3[nH]c(=O)c(=O)[nH]c3c2)c1 | 1.37 | –
22 | COc1ccc(-c2n[nH]c3c2C(c2ccccc2)NC3=O)cc1 (centres undefined) | -1.24 | –
23 | CCN(CC)c1ccc2cc(C(=O)O)c(=O)oc2c1 | 1.12 | –
24 | CCOC(=O)Cn1c(=O)oc2cc(S(=O)(=O)Nc3ccc(F)cc3)ccc21 | -1.03 | –
25 | COc1cc(NC(=O)c2onc(C)c2Cl)cc(OC)c1OC | 1.32 | –
26 | Cc1oc2cc(OC(=O)N3CCOCC3)ccc2c(=O)c1Oc1ccccc1Br | -1.46 | –
27 | CN1C(=O)C2ON(c3ccc(Cl)cc3)C(c3cccs3)C2C1=O (centres undefined) | -1.37 | –
28 | O=C(NCCN1CCCCCC1)C1CCC(CNS(=O)(=O)c2cccc3nsnc23)CC1 (centres undefined) | -1.56 | –
29 | CC1CCCC(NC(=O)CN(C)S(=O)(=O)c2ccc3c(c2)CCC(=O)N3)C1C (centres undefined) | -1.68 | –
30 | COc1ccc(Nc2c(-c3cccc(O)c3)nc3ncccn23)cc1 | 1.03 | –
31 | CCOC(=O)Cn1c(=O)oc2cc(S(=O)(=O)NCc3cccs3)ccc21 | -1.2 | –
32 | CCS(=O)(=O)Nc1ccc(C2=NN(S(=O)(=O)c3ccc(F)cc3)C(c3cccs3)C2)cc1 (centres undefined) | 1.07 | –
33 | Cc1c(NC(=O)c2ncn[nH]2)c(=O)n(-c2ccccc2)n1C | -1.33 | –
34 | CCCCN1C(=O)/C(=c2\sc3nc(-c4cc(OC)c(OC)c(OC)c4)nn3c2=O)c2ccccc21 | -1.17 | –
35 | CCOC(=O)C(C)Sc1nnc(-c2c[nH]c3ccccc23)n1CC (centres undefined) | – | inactive
36 | CC1(C)CC(=O)c2sc(NC(=O)c3ccccc3)nc2C1 | -1.97 | –
37 | CCC(C)(C)C(=O)Nc1nc2c(s1)C(=O)CC(C)(C)C2 | 1.17 | –
38 | Cc1ccc2c(C)nc(NC3=NCN(CC4CCCO4)CN3)nc2c1 (centres undefined) | -1.73 | –
39 | CCOC(=O)C1=C(CS(=O)(=O)c2ccccc2)NC(=O)NC1c1cccc(Br)c1 (centres undefined) | 1.6 | –
